TrxR1 substrate = qHTS Assay for Substrates of Mammalian Selenoprotein Thioredoxin Reductase 1 (TrxR1): qHTS. Potency, µM (highest dose often 114 µM), for the others: at the highest dose activity change, negative = substrate turnover. hit rate 0.01% among 390,000. purified TrxR1 substrate turnover, NADPH consumption readout. Thioredoxin reductase 1, cytoplasmic (Rattus norvegicus), O89049. AID 588456, 2011; also: potency is read from the fitted curve at half-maximal effect; nearly all actives have a fitted effect of over 50% in size
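Rat TrxR1, dispensed at 90 nM, was prereduced with 400 uM NADPH (final) for 5 min at ~22 deg C, then incubated with compound 15 min before 400 uM selenite. A first-read NADPH fluorescence drop versus no-compound background flagged substrates.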
Eya2 inh = qHTS Assay for Inhibitors of the Phosphatase Activity of Eya2. Potency, µM (top dose mostly 76.9 µM), for the others: top-dose activity, negative = inhibition, hits mostly inhibitors. recombinant Eya2, OMFP fluorescence dephosphorylation (OMFP is methylfluorescein phosphate). Protein phosphatase EYA2 (Homo sapiens), O00167. hit rate 0.006% among 330,000; also: potency is read from the fitted curve at half-maximal effect
Target sequence (O00167 whole entry, looked up): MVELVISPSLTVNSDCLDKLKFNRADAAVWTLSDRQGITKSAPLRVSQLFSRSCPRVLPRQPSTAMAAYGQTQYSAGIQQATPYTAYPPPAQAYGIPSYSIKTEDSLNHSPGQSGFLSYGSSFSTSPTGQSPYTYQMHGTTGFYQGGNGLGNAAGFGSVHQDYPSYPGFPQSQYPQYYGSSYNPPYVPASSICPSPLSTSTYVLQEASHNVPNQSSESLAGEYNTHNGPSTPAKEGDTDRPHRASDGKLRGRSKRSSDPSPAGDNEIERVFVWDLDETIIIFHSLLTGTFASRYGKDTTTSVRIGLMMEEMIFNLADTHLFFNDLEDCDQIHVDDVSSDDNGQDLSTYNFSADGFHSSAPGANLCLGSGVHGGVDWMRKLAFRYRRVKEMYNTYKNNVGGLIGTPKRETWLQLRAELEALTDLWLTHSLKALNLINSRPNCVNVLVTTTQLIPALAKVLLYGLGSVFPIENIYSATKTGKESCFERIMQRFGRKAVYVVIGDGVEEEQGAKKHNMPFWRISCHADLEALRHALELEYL
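Eya2 protein (added as 0.2 uM solution) was preincubated with compound for 10 min at ambient temperature in 50 mM HEPES pH 7.5, 50 mM NaCl, 5 uM MgCl2, 0.05% BSA, 1 mM DTT. OMFP (added at 50 uM) then reacted 10 min; fluorescence read at 485/525 nm.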
TrxR1 inh = qHTS Assay for Inhibitors of Mammalian Selenoprotein Thioredoxin Reductase 1 (TrxR1): qHTS; hit rate 1% among 390,000; Thioredoxin reductase 1, cytoplasmic (Rattus norvegicus), O89049; recombinant rTrxR1, NADPH fluorescence consumption, selenite substrate; Potency, µM (top dose mostly 114 µM), for the others: top-dose activity change, negative = inhibition, hits mostly inhibitors; also: potency is read from the fitted curve at half-maximal effect; nearly all actives have a fitted effect of over 65% in size
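Rat TrxR1 (90 nM in the dispensed reagent) was pre-reduced with 400 uM NADPH for 5 min at room temperature, then incubated with compound for 15 min. After 400 uM selenite was added, NADPH fluorescence (Ex 340/Em 450 nm) was followed for 8 min.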
mIDH1 inhibitor = qHTS for Inhibitors of mutant isocitrate dehydrogenase 1 (IDH1): qHTS; AID 602179, 2012; hit rate 0.093% among 390,000; Isocitrate dehydrogenase [NADP] cytoplasmic (Homo sapiens), O75874; Potency, µM (highest dose often 76.6 µM), inactives show at the highest dose activity change, negative = inhibition, hits mostly inhibitors; IDH1-R132H enzyme, NADPH consumption, diaphorase/resazurin fluorescence; also: potency is read from the fitted curve at half-maximal effect; nearly all actives have a fitted effect of over 65% in size
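IDH1-R132H (0.5 ug/mL) preincubated 30 min with compound, then NADPH (0.016 mM) and alpha-KG (2 mM) added; 80 min at RT, pH 7.5. Remaining NADPH coupled via diaphorase/resazurin to fluorescence (540/590 nm); concentration-response curves normalized to no-enzyme control.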
Coupling enz = qHTS Assay for Inhibitors of Fructose-1,6-bisphosphate Aldolase from Giardia Lamblia: Coupling assay counterscreen | coupling enzyme system counterscreen, AmpLite Red fluorescence | AID 2472, 2010 | activity change, negative = inhibition, % at 58.2 µM, hits read low | hit rate 0.67% among 290,000; in the data active = activity change below about -30%
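Compounds tested against the coupling enzymes alone at 57.5 uM final; readout was AmpLite Red fluorescence (525/598 nm) after 20 min at RT.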
Active calls of the source: *; ? = inconclusive; . = no result shown; ! = not active in a repeat; [ ] = remark or other dose. Hits are enriched below; roughly 1.5% of the tested compounds scored in any of these assays. Unless noted, calls follow the shape of the dose curve; as a rule, active = well fitted curve in the direction sought with a large enough effect; inconclusive = small, poorly fitted or top-dose-only effect, or another doubt; inactive = no such curve, though single readings can be large; an effect the other way counts as inactive or inconclusive. % is scaled to controls: 0 for no effect and ±100 for the full control effect.

SMILES | TrxR1 substrate | Eya2 inh | TrxR1 inh | mIDH1 inhibitor | Coupling enz
CCCCCCCCCC[n+]1cccc(Br)c1 | 161.7% | . | 29.8% | . | .
CCCN(CCC)C(=O)c1cc([N+](=O)[O-])cc2c1-c1ccc([N+](=O)[O-])cc1C2=C(C#N)C#N | -8.1% | -10.0% | 12.6µM* | 9.3% | -31.9*
c1cc(CN2CCCNCCNCCCNCC2)ccc1CN1CCCNCCNCCCNCC1 | . | . | . | . | -2.4
CCNC(=O)C/C(C)=N/NC(=O)C1CCCCC1 | -9.9% | -0.7% | -28.4% | 4.0% | 2.4
CN(C)c1oc(-c2ccc(Cl)cc2)nc1S(=O)(=O)c1ccccc1 | 1.0% | 6.0% | 35.5µM* | 0.5% | 5.2
C(C#CCCCCCCCCC[n+]1ccccc1)#CCCCCCCCCC[n+]1ccccc1 | 0.3% | 7.3% | 56.2µM* | 0.0% | -0.4
Cn1c(-c2ccc(=O)[nH]c2)nc2ccccc21 | 11.6%[57.1 µM] | 5.5% | 23.8%[57.1 µM] | 4.8% | -33.1*
O=C1C(Cl)=C(NC(=O)c2ccccc2)C(=O)C(Cl)=C1NC(=O)c1ccccc1 | -16.6% | -4.8% | 0.316µM* | 8.6% | -29.1
CCc1cccc(C)c1NC(=O)c1ccoc1C | -1.4% | 21.2%[15.4 µM] | 20µM* | -3.7% | 0.5
COC(=O)C1=C(C(=O)OC)[C@@H]2N(C)c3ccccc3[C@@]23C[C@@H](CO)N(C(=O)c2cc(C)oc2C)C3=N1 | . | . | . | . | 0.0
CCC(=O)Nc1sc2c(c1C(=O)Nc1ccc(Br)cc1)CCCCC2 | 2.2% | . | 56.2µM* | -18.6% | .
Cc1ccc2oc(-c3ccc(NC(=O)COc4ccccc4)cc3O)nc2c1 | 238.1% | . | 64.6% | . | .
CCOC(=O)C1=C(C(C)=O)C(c2cccnc2)C(C#N)=C(N)O1 (centres undefined) | -0.9% | 12.9% | ? | 4.6% | -33.7*
Clc1ccc2c(ccc[n+]2CCC2CCCCC2)c1 | 1.7% | . | 11.2% | . | .
COc1ccccc1N1CCN(Cc2ccc(OC)c(OC)c2OC)CC1 | -3.5% | -6.5% | -5.9% | -3.4% | -0.2
O=C(/C(=N/N=C/c1ccc(O)c(O)c1O)c1ccccc1)c1ccccc1 | -4.0% | -3.0% | -7.7% | ? | -40.4*
O=C(/C=C/c1ccc(Br)o1)OCc1ccccc1 | -1.3% | -6.7% | ? | -1.0% | 0.1
CC1=C(C(=O)O)N2C(=O)C(NC(=O)C(N)c3ccccc3)C2SC1 (centres undefined) | . | . | . | . | 2.4
CCc1ccc2[nH]c(=O)c(C3C(C#N)=C(N)Oc4c3ccc3cccnc43)cc2c1 (centres undefined) | 12.1% | 8.6% | 44.7µM* | -19.8% | -1.3
COc1ccc(C(=O)COC(=O)Cn2nnc3ccccc32)cc1Br | 1.0% | -7.1% | 15.5% | 9.6% | 0.8

Screens: PubChem BioAssay, National Center for Advancing Translational Sciences (NCATS)
